According to PubChem BioAssay (NCATS):
Where “and” joins values, the source holds several entries; their conditions need not be identical. Equal entries are not always repeated. Records with an inconclusive call do not appear. Calls of active or inactive are those of the source. The call rests on the fitted dose curve; in most records, active means well fitted curve in the direction sought with a large enough effect; inconclusive means small, poorly fitted or top-dose-only effect, or another doubt; inactive means no such curve, though single readings can be large; an effect the other way counts as inactive or inconclusive.

Assay: Quantitative highthroughput screen to assess conditional lethalithy of SEM cells grown in RPMI1640 with dialyzed fetal bovine serum (RPMI+ds) (AID 1963884); further: nearly all actives have a fitted effect of over 35% in size;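 on viability: 100% = DMSO control wells and 0% = empty wells without cells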
Conditions: SEM B-ALL cells, RPMI+dialyzed FBS, CellTiter-Glo viability, 48 h; series mostly up to 45.8 µM; viability: at the top concentration
Method in brief: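 Each medium arm—HPLM with 10% dialyzed FBS, or RPMI1640 with 5 mM glucose and 10% untreated or dialyzed FBS—was screened against an 11-point, 3-fold compound titration for 48 h at 37 °C, with CellTiter-Glo luminescence as endpoint.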
Potency means the concentration at half of the fitted maximal effect.

Structure (SMILES) | Potency | viability
Cn1c(=O)n(-c2ccc(C(C)(C)C#N)cc2)c2c3cc(-c4cnc5ccccc5c4)ccc3ncc21 | 372 nM (active) | –
CCN(CC)Cc1ccc2cc(COC(=O)Nc3ccc(C(=O)NO)cc3)ccc2c1 | 1870 nM (active) | –
CCCCCCCCCCCCc1ccc(S(=O)(=O)Nc2nncs2)cc1 | 6620 nM (active) | –
O=C(Nc1cn[nH]c1-c1nc2ccc(CN3CCOCC3)cc2[nH]1)NC1CC1 | 33.2 nM (active) | –
Cc1ccc2nc(NCCN)c3ncc(C)n3c2c1 | 20900 nM (active) | –
Cn1cc(C[C@@H](N)C(=O)O)c2ccccc21 | – | 72.1% [at 23.2 µM] (inactive)
COc1cc(C)c(Sc2cnc(NC(=O)c3ccc(CNC(C)C(C)(C)C)cc3)s2)cc1C(=O)N1CCN(C(C)=O)CC1 (stereo unspecified) | 3320 nM (active) | –
Cc1ccn(-c2ccc(-c3ncco3)cc2)c(=O)c1-c1ccc2nc(N)ncc2c1 | 1870 nM (active) | –
C[C@@H]1C[C@H]2[C@@H]3CCC4=CC(=O)C=C[C@]4(C)[C@@]3(Cl)[C@@H](O)C[C@]2(C)[C@@]1(OC(=O)c1ccco1)C(=O)CCl | – | 36.5% (inactive)
COCCNCCCn1c(C(=O)CF)c(-c2ccc(C)cc2)c2c(N)ncnc21 | 743 nM (active) | –
COc1ncc(-c2ccc3c(Nc4cc(Oc5cc(F)cc(F)c5)cc(C(=O)O)c4)c(S(=O)(=O)NC4CC4)cnc3c2)c(OC)n1 | – | 73.3% (inactive)
CC(C)(C)C(=O)OCOP(=O)(COCCn1cnc2c(N)ncnc21)OCOC(=O)C(C)(C)C | 105 nM (active) | –
C=CC(=O)Nc1cccc(Oc2nc(Nc3ccc(N4CCN(C)CC4)cc3)ncc2Cl)c1 | 1870 nM (active) | –
O=C(c1ccc(F)cc1)C1CCN(CCn2c(=O)[nH]c3ccccc3c2=O)CC1 | – | 101% (inactive)
NS(=O)(=O)c1ccc(Nc2nc(OCC3CCCCC3)c3[nH]cnc3n2)cc1 | 469 nM (active) | –
NCCc1ccc(O)c(O)c1 | 26400 nM (active) | –

Structure (SMILES) | Potency | viability
COc1cc2ncnc(-n3nc(-c4ccccn4)nc3N)c2cc1OC | 2350 nM (active) | –
CC(C)c1ccc2c(c1)c(SC(C)(C)C)c(CC(C)(C)C(=O)O)n2Cc1ccc(Cl)cc1 | – | 99.6% (inactive)
CCN(CCO)CCCOc1ccc2c(Nc3cc(CC(=O)Nc4cccc(F)c4)[nH]n3)ncnc2c1 | 235 nM (active) | –
CN[C@@H](C)[C@H]1[C@H](O)C[C@@]2(C)[C@@H]3CC[C@H]4C(C)(C)[C@@H](NC)CC[C@@]45C[C@@]35CC[C@]12C | – | 99.7% (inactive)
Cc1ccc(C(=O)c2cc(O)c(O)c([N+](=O)[O-])c2)cc1 | – | 105% (inactive)
CCOC(=O)[C@@H](N)CCC(=O)N[C@@H](CSCc1ccccc1)C(=O)N[C@@H](C(=O)OCC)c1ccccc1 | – | 98.2% (inactive)
CC(C)(C)c1cc(C(C)(C)C)c(NC(=O)c2c[nH]c3ccccc3c2=O)cc1O | – | 96.6% (inactive)
NC(=O)NO | 4180 nM (active) | –
Nc1ccccc1NC(=O)c1ccc(CNC(=O)OCc2cccnc2)cc1 | 743 nM (active) | –
COc1cccc(OC)c1-c1cc(C(=O)NC2(C(=O)O)C3CC4CC(C3)CC2C4)nn1-c1ccnc2cc(Cl)ccc12 (stereo unspecified) | – | 108% (inactive)
CCCCCN(CCC12CC3CC(CC(C3)C1)C2)C(=O)NCCCc1ccncc1 | – | 97.4% (inactive)
COC(=O)N[C@H](C(=O)N[C@@H](Cc1ccccc1)[C@@H](O)CN(Cc1ccc(-c2ccccn2)cc1)NC(=O)[C@@H](NC(=O)OC)C(C)(C)C)C(C)(C)C | – | 76.8% (inactive)
Nc1c2c(nc3ccccc13)CCCC2 | – | 96.9% (inactive)
NS(=O)(=O)c1cccc2c1C(=O)c1cccc(O)c1C2=O | 372 nM (active) | –
CNC(=O)c1cc(Oc2ccc(NC(=O)Nc3ccc(Cl)c(C(F)(F)F)c3)c(F)c2)ccn1 | 332 nM (active) | –
O=S(=O)(O)CCS | – | 122% (inactive)

Assay: Cellular viability qHTS for adrenocortical cancer (ACC) cell line SW-13 (AID 1963989); further: nearly all actives have a fitted effect of over 65% in size;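 on activity (max response): cells grown in serum-free medium with ITS supplement; on the % scale 0 is the no-effect control and ±100 the full control effect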
Conditions: SW-13 ACC cells viability, CellTiter-Glo, 48 h; activity (max response): stronger effect = lower value
Method in brief: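 Viability was read as CellTiter-Glo luminescence after 48 h compound treatment (up to 46 uM final) of SW-13 cells grown serum-free; titration curves were fit with a four-parameter logistic model to give IC50 and efficacy.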

Structure (SMILES) | Potency | activity (max response)
CCN(CC)Cc1ccc2cc(COC(=O)Nc3ccc(C(=O)NO)cc3)ccc2c1 | 2820 nM (active) | –
CCCCCCCCCCCCc1ccc(S(=O)(=O)Nc2nncs2)cc1 | – | -13.1% (inactive)
O=C(Nc1cn[nH]c1-c1nc2ccc(CN3CCOCC3)cc2[nH]1)NC1CC1 | 3160 nM (active) | –
Cc1ccc2nc(NCCN)c3ncc(C)n3c2c1 | 6310 nM (active) | –
Cn1cc(C[C@@H](N)C(=O)O)c2ccccc21 | – | -6.77% (inactive)
COCCNCCCn1c(C(=O)CF)c(-c2ccc(C)cc2)c2c(N)ncnc21 | – | 7.79% (inactive)
C=CC(=O)Nc1cccc(Oc2nc(Nc3ccc(N4CCN(C)CC4)cc3)ncc2Cl)c1 | 1260 nM (active) | –
O=C(c1ccc(F)cc1)C1CCN(CCn2c(=O)[nH]c3ccccc3c2=O)CC1 | – | -13.7% (inactive)
NS(=O)(=O)c1ccc(Nc2nc(OCC3CCCCC3)c3[nH]cnc3n2)cc1 | 22400 nM (active) | –
Cc1ccc(C(=O)Nc2cccc(C(F)(F)F)c2)cc1Nc1nc(-c2cccnc2)nc2c1cnn2C | 2510 nM (active) | –
NCCc1ccc(O)c(O)c1 | – | -9.5% (inactive) and -1.11% (inactive)
COc1cc2ncnc(-n3nc(-c4ccccn4)nc3N)c2cc1OC | – | 10.9% (inactive)
Clc1ccccc1C(c1ccccc1)(c1ccccc1)n1ccnc1 | 16400 nM (active) | –
CN[C@@H](C)[C@H]1[C@H](O)C[C@@]2(C)[C@@H]3CC[C@H]4C(C)(C)[C@@H](NC)CC[C@@]45C[C@@]35CC[C@]12C | – | -3.37% (inactive)
CCC(c1ccc(O)cc1)C(CC)c1ccc(O)cc1 (stereo unspecified) | 17800 nM (active) | –
CCOC(=O)[C@@H](N)CCC(=O)N[C@@H](CSCc1ccccc1)C(=O)N[C@@H](C(=O)OCC)c1ccccc1 | – | -10.6% (inactive)
CC(C)(C)c1cc(C(C)(C)C)c(NC(=O)c2c[nH]c3ccccc3c2=O)cc1O | 6310 nM (active) | –
NC(=O)NO | – | 10.6% (inactive) and 4% (inactive)
Nc1ccccc1NC(=O)c1ccc(CNC(=O)OCc2cccnc2)cc1 | 11200 nM (active) | –
COc1cccc(OC)c1-c1cc(C(=O)NC2(C(=O)O)C3CC4CC(C3)CC2C4)nn1-c1ccnc2cc(Cl)ccc12 (stereo unspecified) | – | -4.12% (inactive)
Cc1cn(CCN2CCN(c3ccccc3-c3cc(C#N)cc(C(=O)NCCCN4CCCC4)c3)CC2)c2ccccc12 | 22400 nM (active) | –
CCCCCN(CCC12CC3CC(CC(C3)C1)C2)C(=O)NCCCc1ccncc1 | – | -15.8% (inactive)
COC(=O)N[C@H](C(=O)N[C@@H](Cc1ccccc1)[C@@H](O)CN(Cc1ccc(-c2ccccn2)cc1)NC(=O)[C@@H](NC(=O)OC)C(C)(C)C)C(C)(C)C | – | -5.43% (inactive)
NS(=O)(=O)c1cccc2c1C(=O)c1cccc(O)c1C2=O | 1260 nM (active) | –
CNC(=O)c1cc(Oc2ccc(NC(=O)Nc3ccc(Cl)c(C(F)(F)F)c3)c(F)c2)ccn1 | 3980 nM (active) | –
O=C(N[C@@H](c1ccccc1)[C@@H]1CCCCN1)c1cccc(C(F)(F)F)c1Cl | 28200 nM (active) | –
O=S(=O)(O)CCS | – | 21.9% (inactive) and 0.753% (inactive)
CCN(c1ccccc1)c1cc(NC)[n+](C)c(C)n1 | – | -0.574% (inactive)
CCn1c(C(=O)N(C2CC2)C2CC2)cc2c3c(ncn3C)c(Nc3cc(C)n(C)n3)nc21 | – | -6.84% (inactive)
